Screening results deposited in PubChem by several laboratories.
An excerpt weighted towards active compounds, which were near 2.6% of everything screened.
LGR2 inh – inhibitors of bursicon-induced Drosophila LGR2 receptor cAMP signaling. HEK293 LGR2, CRE-luciferase, bursicon-stimulated, 4 h. inhibition, % at 9.99 µM. 380,000 compounds, 0.35% hits;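 active means drop in luminescence signal, shown as inhibition above about 50% in the replicate tests, limit read from the data, passing the limit was not always enough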;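 further: agonist challenge used bursicon conditioned medium at about half maximal strength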
TWEAK-Fn14 inh – blocks TWEAK-Fn14 interaction in a reporter cell assay; TWEAK-stimulated Fn14 reporter cells, luciferase luminescence, 8 h; inhibition, % at 10 µM; 360,000 compounds, 2% hits; in the data active means inhibition above about 50%
KKLEB tox – counter-screen for CF NF-kB inhibitors: cytotoxicity. KKLEB CF airway cells viability, ATPlite luminescence, overnight; stronger effect = lower value; cells stimulated with P. aeruginosa culture filtrate. activity change (cytotoxicity), % at 5 µM. 360,000 compounds, 0.36% hits. AID 602141;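 active means corrected activity change at or below -50% at 5 µM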
TROY signal inh – inhibitors of TROY-dependent NF-kB signaling. Q293 LMP1-TROYcd NF-kB luciferase reporter, 4 h. inhibition, % at 10 µM. 360,000 compounds, 0.98% hits. AID 1347056;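 active means compounds whose plate-normalised and pattern-corrected inhibition of the luciferase reporter signal at the single screening dose is 50% or more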
EWS-Fli block – blocks EWS/Fli oncoprotein-driven transcription. 350,000 compounds, 0.67% hits. inhibition, % at 12.6 µM. A673 NR0B1-luciferase reporter, viability-normalised;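 active means mean inhibition of at least 50% after viability correction, with every replicate also passing that limit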;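 further: firefly luciferase signal divided by Alamar Blue viability fluorescence both relative to DMSO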
CF NFkB block – blocks PAF-induced NF-kB reporter in cystic fibrosis cells. inhibition, % at 5 µM. KKLEB NF-kB-GFP reporter, GFP fluorescence overnight. 360,000 compounds, 0.86% hits;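 active means at least 50% inhibition at 5 µM, scaled per plate between neutral and stimulator controls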;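 further: PAF is a Pseudomonas aeruginosa culture filtrate used as stimulus; plate controls were PAF-stimulated DMSO wells for no effect and unstimulated DMSO wells for full effect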
An asterisk follows results filed as active; · = no result given.

SMILES	LGR2 inh	TWEAK-Fn14 inh	KKLEB tox	TROY signal inh	EWS-Fli block	CF NFkB block
c1ccc2c(-c3cccc4nccn34)cncc2c1	5.3	52.1*	-14.5	31.3	0.3	32.0
COc1cc(/C=C/C(=O)c2ccc3c(c2)OCCO3)cc(OC)c1OC	18.8	67.0*	-12.2	23.3	0.3	32.7
C=CC[C@@H](CC(=O)N(CCO)Cc1ccccc1)C(=O)N[C@@H](COC(=O)[C@@H](CC=C)Cc1ccc(F)cc1)Cc1ccccc1	47.2	57.5*	5.3	41.5	2.4	2.2
Cc1ccc(-n2[nH]c(=O)c(-c3ccccn3)c2C)cc1	93.7*	100.7*	-6.8	80.7*	74.4*	-7.1
Cc1ccc(C)c(/C=C/C(=O)c2ccccc(=O)c2O)c1	9.8	32.5	-10.6	5.2	32.8	-17.2
CC(C)NC(=O)Nc1cccc2c1O[C@H](CN(C)S(=O)(=O)c1cn(C)cn1)[C@H](C)CN([C@@H](C)CO)C2=O	-0.2	·	·	·	-7.9	·
COC(=O)C1=C(C)N(Cc2ccc(C(F)(F)F)cc2)C(=NCc2ccc(OC)cc2)NC1c1cccc(Cl)c1 (stereo not given)	·	·	·	·	-13.9	·
COc1ccc(/C=C2\SC(=S)N(CCC(=O)Nc3ccc(C(=O)O)cc3)C2=O)cc1	-14.3	-40.0	-1.5	-36.6	-21.6	5.7
CCOc1ccc(C(=O)Nc2cccc(C(=O)O)c2C)cc1Cl	69.5*	68.2*	4.7	-14.8	22.7	3.2
C=CCOc1ccccc1CNc1ccc2c(c1)OCCO2	·	90.7*	-15.2	85.0*	·	11.3
CC(=O)OC1(C(C)=O)CCC2C3CC(C(F)(F)F)C4=CC(=O)CCC4(C)C3CCC21C (stereo not given)	8.8	-6.7	-4.9	-9.0	4.9	18.9
Cc1ccc(S(=O)(=O)Nc2ccccc2-c2ccccc2NS(=O)(=O)c2ccc(C)cc2)cc1	·	-1.4	14.3	51.5*	·	30.6
CN1CCN(C(=O)CCN2C(=O)/C(=C\c3ccccc3F)SC2=S)CC1	1.5	9.9	-4.2	-4.8	·	54.9*
O=C(OCc1cccc(Cl)c1)c1cc([N+](=O)[O-])ccc1N1CCOCC1	4.5	1.8	-19.5	66.8*	-6.5	17.3
O=C(CN1CCC(n2nnc3cc(F)ccc32)CC1)NC1CC1	·	1.5	-1.6	1.8	·	1.7
C[C@@H]1CN([C@@H](C)CO)C(=O)c2cc(NC(=O)Nc3ccccc3)ccc2O[C@H]1CN(C)C(=O)Nc1cccc2ccccc12	11.1	48.1	-7.8	51.7*	8.7	-18.7
Cc1ccc(-c2nn(-c3ccccc3)cc2CO)cc1	-38.7	-2.6	5.1	-38.3	-90.1	-2.4
CCOC(=O)N1CCN(c2c(NCc3ccc(F)cc3)c(=O)c2=O)CC1	-12.5	-3.7	-3.8	2.6	56.8*	1.0
O=C(Nc1cccc2cccnc12)c1ccc(Cl)cc1Cl	·	-20.1	-2.8	-47.1	-25.3	2.6
COc1cccc(S(=O)(=O)N(C)C[C@H]2Oc3ncc(C#CC(C)C)cc3C(=O)N([C@@H](C)CO)C[C@H]2C)c1	5.9	·	·	·	1.6	·
COc1ccc(C(=O)Nc2nc(-c3ccc([N+](=O)[O-])cc3)c(-c3ccccc3)s2)cc1	·	56.7*	-4.5	6.0	·	-1.4
O=C(c1cccs1)N1CCN=C1SCc1ccc(F)cc1	-4.2	7.3	0.8	72.6*	-85.6	-7.7
CN1C(=O)c2cc(NC(=O)c3ccc(F)cc3)ccc2OC[C@H]2O[C@H](CC(=O)NCC3CC3)CC[C@H]21	-0.8	·	·	·	-4.6	·
COc1ccccc1C(=O)NC(=S)Nc1cccnc1Cl	84.2*	95.4*	-10.9	78.3*	57.4*	-19.4
Cc1ccc(C2=NN3C(C2)c2ccccc2OC32C(=O)Nc3ccccc32)cc1 (stereo not given)	-54.0	7.3	0.6	-5.4	·	-9.2
SMILES	LGR2 inh	TWEAK-Fn14 inh	KKLEB tox	TROY signal inh	EWS-Fli block	CF NFkB block
CCC(=O)N(C)C[C@H]1Oc2cc(-c3cccc(OC)c3)ccc2S(=O)(=O)N([C@@H](C)CO)C[C@@H]1C	-14.3	·	·	·	-7.3	·
NC1=C(Cl)C(=O)c2ccccc2C1=O	-12.0	4.6	7.2	-22.1	-14.4	59.6*
CCS(=O)(=O)N1CCC2(CC1)CN(C(=O)c1ccc(F)cc1)[C@@H](CO)c1c2c2ccc(OC)cc2n1C	-8.8	·	·	·	-8.4	·
O=C(CN(C(=O)c1ccc(Cl)cc1)C1CCCCC1)Nc1ccc(Cl)c([N+](=O)[O-])c1	19.0	51.0*	-6.6	34.8	16.1	30.2
CCNC(=O)CC1C(=O)N(C)C(=S)N1NC(=O)c1ccc(Cl)cc1 (stereo not given)	-10.7	24.5	-3.7	17.8	·	4.3
CNC(=O)C[C@H]1CC[C@H]2[C@H](COc3ccc(NC(=O)NC4CCCC4)cc3C(=O)N2C)O1	24.2	·	·	·	0.6	·
O=C(N/N=C/c1coc2ccc(Cl)cc2c1=O)c1ccncc1	10.4	54.5*	12.3	31.9	3.8	45.4
C[C@H]1CCCCO[C@@H](CN(C)C)[C@@H](C)CN([C@@H](C)CO)C(=O)c2cc(NC(=O)Nc3cccc4ccccc34)ccc2O1	-0.8	·	·	·	1.3	·
Cc1nc(N2CCN(c3ccccn3)CC2)c2c(C)c(C(=O)Nc3c(C)cc(Br)cc3C)sc2n1	20.8	35.1	-19.9	8.7	11.7	5.6
C[C@@H]1CN([C@@H](C)CO)C(=O)Cc2cc(NC(=O)Cn3cnnn3)ccc2O[C@H]1CN(C)Cc1ccccc1	1.0	·	·	·	-9.0	·
COc1cc(OC)c2c(-c3cccc(-c4ccc(C#N)cc4)c3)cc(=O)oc2c1	3.9	13.3	-0.1	11.7	56.1*	1.8
Cc1ccc(CS(=O)(=O)c2ccc(C(=O)N3CCN(c4ccccn4)CC3)cc2[N+](=O)[O-])cc1	21.7	50.3*	-41.8	41.5	18.0	36.4
C[C@@H]1CN([C@H](C)CO)C(=O)Cc2cc(NC(=O)CCCCCC(=O)Nc3ccccc3N)ccc2O[C@H]1CN(C)S(=O)(=O)c1cn(C)cn1	-13.3	·	·	·	-10.6	·
c1ccc2c(c1)CCN(c1nc3cc4c(cc3s1)OCCO4)C2	·	102.6*	-51.8*	75.2*	·	-4.6
C[C@H](CO)N1C[C@H](C)[C@@H](CN(C)Cc2ccc3c(c2)OCO3)OCCCC[C@H](C)Oc2ccc(NC(=O)Nc3ccccc3)cc2C1=O	-14.1	·	·	·	1.7	·
CC1CC(C)CN(S(=O)(=O)c2ccc(NC(=O)c3ccc(=O)[nH]c3)cc2)C1 (stereo not given)	-0.2	10.4	-20.9	31.2	63.7*	35.5
COCCn1c(C)cc(C(=O)COC(=O)c2ccc3ncsc3c2)c1C	·	-0.1	-2.8	-8.7	·	14.7
CNC(=O)C[C@@H]1CC[C@H]2[C@H](COc3ccc(NC(=O)c4ccc(C(F)(F)F)cc4)cc3C(=O)N2C)O1	-4.0	·	·	·	-10.4	·
O=C(CCCc1ccccc1)c1ccc2c(c1)OCCO2	101.3*	102.1*	-56.9*	88.5*	86.4*	-9.9
COc1ccccc1C(=O)NCCn1cc(SCC(=O)NCC2CCCO2)c2ccccc21 (stereo not given)	-1.3	9.5	5.9	-0.3	-3.8	3.0
COc1ccc(NC(=O)N(C)C[C@H]2Oc3c(NC(=O)c4nc5ccccc5s4)cccc3C(=O)N([C@H](C)CO)C[C@H]2C)cc1	1.7	·	·	·	-18.4	·
Cc1ccc(S(=O)(=O)N2CC=C(c3c(C)n(C)c4ccccc34)CC2)cc1	11.0	43.0	-11.8	71.0*	16.1	8.0
O=C(C1CC(=O)N(c2ccc3c(c2)OCCO3)C1)N1CCN(c2ccccc2O)CC1 (stereo not given)	13.7	10.7	6.1	-0.3	·	-17.4
COc1cccc(NC(=O)C[C@H]2CC[C@@H]3[C@@H](COc4ccc(NC(=O)C5CCCC5)cc4C(=O)N3C)O2)c1	-21.4	·	·	·	·	·
